Giardia FBPA inh: inhibitors of Giardia lamblia fructose-1,6-bisphosphate aldolase | A8B2U2 | purified Giardia FBPA | Potency, µM (highest dose often 59.6 µM), for the others: top-dose activity, negative = inhibition, actives largely listed as inhibitors | 290,000 compounds, 0.71% hits; further: potency means the concentration at half of the fitted maximal effect; nearly all actives have a fitted effect of over 55% in size
Target sequence (A8B2U2 whole entry, looked up): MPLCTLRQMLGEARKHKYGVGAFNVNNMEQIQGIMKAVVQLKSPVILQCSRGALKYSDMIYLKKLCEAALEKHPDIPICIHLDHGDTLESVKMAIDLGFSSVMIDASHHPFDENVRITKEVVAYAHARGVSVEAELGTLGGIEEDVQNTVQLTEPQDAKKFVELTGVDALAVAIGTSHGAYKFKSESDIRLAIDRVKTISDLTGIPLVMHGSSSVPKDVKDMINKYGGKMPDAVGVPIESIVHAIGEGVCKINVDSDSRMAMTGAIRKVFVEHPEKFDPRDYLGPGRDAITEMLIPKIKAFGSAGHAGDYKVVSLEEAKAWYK
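Giardia FBPA (40 nM reagent) was preincubated 10 min at RT with compound (up to 57.5 uM final), then substrate plus GAPDH/TPI/NAD/arsenate coupling system with diaphorase/resazurin was added; resorufin fluorescence (525/598 nm) was read after 20 min.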
MARV entry inh: Marburg virus entry inhibition | Marburg virus pseudotyped entry inhibition, cell reporter | Potency, µM (highest dose often 37.8 µM), without a hit: at the top dose activity change, negative = inhibition, hits mostly inhibitors | 300,000 compounds, 1.8% hits | AID 540276; calls by dose curve; tested in HEK293 cells; further: potency means the concentration at half of the fitted maximal effect
FMDV antiviral: blocks foot and mouth disease virus. FMDV antiviral cell-based qHTS. Potency, µM (doses to about 57.9 µM), for inactives: top-dose activity change, negative = inhibition, hits mostly inhibitors. 410,000 compounds, 1.2% hits. AID 1159524; calls by dose curve; tested in HEK293T cells; further: read-out not given here; potency means the concentration at half of the fitted maximal effect; nearly all actives have a fitted effect of over 45% in size
Lassa entry inh: Lassa virus entry inhibition; Potency, µM (top dose mostly 37.9 µM), inactives show at the highest dose activity change, negative = inhibition, most hits filed as inhibitors; 300,000 compounds, 1.2% hits; Lassa virus pseudotype entry inhibition, cell reporter; calls by dose curve; tested in HEK293 cells; further: potency means the concentration at half of the fitted maximal effect; nearly all actives have a fitted effect of over 50% in size
HCV inhibitor: HCV inhibition; AID 651820; 340,000 compounds, 3.4% hits; Potency, µM (highest dose often 41.8 µM), for inactives: top-dose activity change, negative = inhibition, hits mostly inhibitors; Huh7.5.1 HCVcc-Cre infection, luciferase reporter, 44 h; further: potency means the concentration at half of the fitted maximal effect
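1,000 cells/well; 4 h culture; + compound; + HCVcc-Cre (~0.5 moi); 44 h; luciferase substrate, RT 15 min; read 15 sec.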
HCMV inh: blocks human cytomegalovirus replication | HFF cells, HCMV-luciferase reporter, 72 h; active compounds read low | activity change, negative = inhibition, % at 57.5 µM | 410,000 compounds, 4.5% hits | AID 1259415; in the data active means activity change below about -60%; inconclusive means no clear call, values can overlap the other calls; inactive means above about -39%
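Inhibition of viral replication was scored as loss of reporter luminescence in HFFs infected with HCMV-luciferase (MOI 1 PFU/cell) for 72 h; compounds tested at 2 doses, normalized to buffer and Salinomycin controls.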
Active calls of the source: *; ? = inconclusive; nt = no result given; ! = not active in a repeat; [ ] = dose if it differs, or a comment. The list is not random: actives were taken first. Their share in the collection is about 8.3%. Unless noted, the call rests on the fitted dose curve; in most records, active means well fitted curve in the direction sought with a large enough effect; inconclusive means small, poorly fitted or top-dose-only effect, or another doubt; inactive means no such curve, though single readings can be large; an effect the other way counts as inactive or inconclusive. On the % scale 0 is the no-effect control and ±100 the full control effect.

SMILES	Giardia FBPA inh	MARV entry inh	FMDV antiviral	Lassa entry inh	HCV inhibitor	HCMV inh
CCc1ccc(N(C(=O)c2snc(C(N)=O)c2N)C(C(=O)NCC2CCCO2)c2ccco2)cc1 (centres undefined)	-10%	-14%[46.1 µM]	5%	-15%	-10%	-60*
CC(C)(C)CC(C)(C)NCC(O)COc1ccc2c(c1)CCC2 (centres undefined)	nt	7.1µM*	?	?	?	-37
COc1ccc(/C=C/C(=O)c2c(O)ccc3c(C)cc(=O)oc23)cc1	0%	nt	-25%	nt	?	-78*
CN(Cc1ccccc1)C(=O)c1cccc(NC(=O)Cc2ccc(NC(=O)C3CCN(C(=O)C4CCC4)CC3)cc2)c1	nt	nt	?	nt	14µM*	-23
CC1(C)CN2C(c3ccc(Cl)cc3)N2C1 (centres undefined)	-1%	12%	17%	-1%	7%	-75*
Cc1cccc(-c2noc(CCCC(=O)Nc3cccnc3)n2)c1	-1%	-29%	-24%	-8%	?	-25
O=C(c1ccco1)N1CCN(c2ccc([N+](=O)[O-])cc2F)CC1	nt	18%[46.1 µM]	12%	14%[46.1 µM]	-18%	8
CCOC(=O)Cc1csc(NC(=S)NC(=O)c2ccc(Cl)cc2)n1	?	4%[46.1 µM]	3%	-2%	-5%	-84*
CC(C)(C)OC(=O)CNC(=O)c1[nH]cnc1C(=O)NCCCCCNC(=O)OC(C)(C)C	?	nt	16µM*	nt	?	-5
Cc1noc2ncnc(N3CCN(c4ccc(F)cc4)CC3)c12	3%	-21%	?	-3%	-23%	-68*
CCCCOC(=O)Cn1c(=O)n(CC(=O)OCCCC)c2ccccc21	6%	13%	-19%	7%	4%	-16
COc1ccccc1CNc1nc(-c2ccccc2OC)nc2ccccc12	1%	nt	-28%	nt	nt	nt
CCOC(=O)c1c(-c2ccc(-c3ccccc3)cc2)csc1NC(=O)C1C2CCC(O2)C1C(=O)O (centres undefined)	11%	-6%	0%	?	-1%	1
CCCn1c(C)nc2c(NCCN3CCOCC3)nc(C)nc21	-2%	nt	nt	nt	nt	nt
Cc1ccc(C)c(N2CCN(S(=O)(=O)c3c(C)noc3/C=C/N(C)C)CC2)c1	6%	13µM*	?	?	?	-10
CCN(CC)CCN(C(=O)c1ccc2ccccc2c1)c1nc2ccc(OC)cc2s1	?	nt	-17%	nt	?	-6
O=C(O)CSc1cc(NS(=O)(=O)c2cccc([N+](=O)[O-])c2)c2ccccc2c1O	2.5µM*	nt	10µM*	nt	11µM*	0
CCCCCn1c(=N)n(CC(O)COc2ccccc2OC)c2ccccc21 (centres undefined)	-3%	?	?	?	11µM*	-37
COc1ccc(-c2cnnc(CCCn3ccnc3-c3ccccc3)n2)cc1	1%[12.9 µM]	?	nt	nt	nt	nt
C[C@H]1CN(CCc2ccccc2)C(=O)[C@@H]1CC(=O)Nc1ccccc1	nt	nt	2%	nt	nt	-75*
Cc1cc(=O)oc2cc(NC(=O)[C@H](CCCCN)NC(=O)[C@H](CC3CCCCC3)NC(=O)OCC3c4ccccc4-c4ccccc43)ccc12	-4%	nt	nt	nt	nt	nt
N/C(=N/O)c1ccccc1N1CCC(Cc2ccccc2)CC1	4%	nt	52%	nt	4%	-91*
C=CCSc1nc(N)c(C(=O)Nc2ccccc2)cc1C#N	4%	?	?	1%	3.5µM*	9
Cc1cccc(Oc2nc(-c3ccccc3)cc(C)c2S(C)(=O)=O)c1C	-4%	?	?	?	10µM*	0
COc1cc(NC(=O)c2ccc([N+](=O)[O-])o2)ccc1NC(=O)c1cccs1	-14%	?	-7%	?	?	-4
SMILES	Giardia FBPA inh	MARV entry inh	FMDV antiviral	Lassa entry inh	HCV inhibitor	HCMV inh
CC[C@@H](C(=O)[C@@H](C)[C@@H](O)[C@H](C)CCc1ccc(C)c(O)c1C(=O)O)C1O[C@](CC)(C2CC[C@](O)(CC)[C@H](C)O2)C[C@@H]1C (some centres undefined)	9%	nt	nt	nt	nt	nt
c1ccc(-c2sc3ccccc3c2-c2ccc(OCCN3CCCCC3)cc2)cc1	nt	nt	-13%	nt	-12%	-64*
CCCCn1c(=N)n(CCOc2ccccc2OC)c2ccccc21	nt	?	?	?	nt	-71*
O=C(C1CC(=O)N(C2CCCC2)C1)N1CCC(Cc2ccccc2)CC1 (centres undefined)	1%	-1%	nt	1%	?	-65*
CCN1CCN(Cc2ccc(NC(=O)c3cc(NC(=O)N4CCNC4=O)cc(OC)c3)cc2C(F)(F)F)CC1	5%	nt	?	nt	?	-68*!
Cc1nc2cc(NC(=O)Nc3ccc(N4CCOCC4)cc3)ccc2n1C	-5%	6%	-3%	1%	18%	-63*
CN(C)C(CNC(=O)c1cccc(S(=O)(=O)N2CCN(c3ccccc3)CC2)c1)c1ccccc1 (centres undefined)	nt	nt	-24%	nt	13µM*	-15
CC(C)N1CCc2c(sc(NC(=O)c3ccc(S(=O)(=O)N4CCc5ccccc54)cc3)c2C(N)=O)C1	-24%	nt	?	nt	11µM*	nt
CCN1CCN(C(=S)c2ccc(-c3ccccc3)cc2)CC1	?	nt	-28%	nt	4%	-81*
Cc1ccc(NC(=O)c2cccs2)cc1[N+](=O)[O-]	-14%	-13%[46.1 µM]	25%	-10%	7.9µM*	14
CCCCNC(=O)CCn1nc(-c2ccc(C)cc2)c2ccccc2c1=O	10%	nt	2%	nt	-17%	-72*
CC1CCCN(c2ncnc3c2cnn3-c2ccccc2)C1 (centres undefined)	-8%	nt	-11%	nt	-11%	?
CC(=O)c1sc(NC(=O)C=C(C)C)nc1C	-5%	1%	47%	8%	10%	-69*
CCc1ccc(C(c2ccccc2)c2c(C)[nH]c3ccccc23)s1 (centres undefined)	nt	nt	-29%	4%[46.1 µM]	nt	-62*
CC(C)(O)CCc1c(-c2ccc(O)cc2O)oc2c3c(cc(O)c2c1=O)OC(C)(C)C=C3	nt	nt	-19%	nt	13µM*	-11
COc1cccc(CNc2nc3c(-c4cccc(C)c4)nnn3c3ccccc23)c1	nt	12%[46.1 µM]	2%	9%[46.1 µM]	nt	63
COc1ccc(C(CNC(=O)c2cc3ccccc3o2)N2CCCC2)cc1 (centres undefined)	nt	nt	-5%	nt	-1%	-7
CCN(c1ccccc1)S(=O)(=O)c1c(-c2ccc(C)cc2)csc1C(=O)OC	nt	nt	-15%	?	nt	-67*

Source: PubChem BioAssay
